Source: PubChem BioAssay (NCI)
Compounds without any hit were thinned out: in the full panel of roughly 83,000, 20% have a hit.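 Method: cells in 96-well plates; compound added at one concentration; 48 h incubation; percent growth measured; values under 10 scored active.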 A number with no mark means an inactive call. Active and inactive are the calls of the source.

What was measured:
Assay in all cases: NCI-60 one-dose screen, 48 h (100 = growth as untreated, 0 = no growth, -100 = all killed)
Details in all cases: 10 µM unless noted
HCT-15 colon = tested on: HCT-15 colon
HT29 colon = tested on: HT29 colon
SNB-75 CNS = tested on: SNB-75 CNS
SNB-19 CNS = tested on: SNB-19 CNS
U251 CNS = tested on: U251 CNS
PC-3 prostate = tested on: PC-3 prostate
SK-MEL-5 melanoma = tested on: SK-MEL-5 melanoma
UACC-62 melanoma = tested on: UACC-62 melanoma
LOX IMVI melanoma = tested on: LOX IMVI melanoma
SK-MEL-28 melanoma = tested on: SK-MEL-28 melanoma

Row | Structure (SMILES) | growth (HCT-15 colon) | growth (HT29 colon) | growth (SNB-75 CNS) [%] | growth (SNB-19 CNS) [%] | growth (U251 CNS) | growth (PC-3 prostate) | growth (SK-MEL-5 melanoma) [%] | growth (UACC-62 melanoma) [%] | growth (LOX IMVI melanoma) | growth (SK-MEL-28 melanoma)
1 | C/C(Nc1ccc(Cl)c(Cl)c1)=C1\CCOC1=O | 84% | 84.8% | 78.6 | 106 | 91% | 86.8% | 101 | 71.2 | 67.6% | 111%
2 | Cc1cccc(Cl)c1NC(=O)c1ccc2nc(NC(=O)NCCN(C)C)sc2c1 | 99.3% | 80.1% | 23.7 | 105 | 80.4% | 62.2% | 67.3 | 97.3 | 91.5% | 87.6%
3 | COP(=O)(OC)C(C)(C)CC(=O)CC(C#N)(C#N)C(C#N)C#N | 93.3% | 107% | 98.2 | 99.3 | 97.3% | 92.5% | 101 | 96.1 | 100% | 104%
4 | COc1ccccc1Nc1nc2c(s1)C1=CC[C@H]3[C@@H]4CC[C@H]([C@H](C)CCCC(C)C)[C@@]4(C)CC[C@@H]3[C@@]1(C)CC2 | 103% | 101% | 97.6 | 104 | 113% | 92.7% | 100 | 96.7 | 94% | 110%
5 | CS(=O)(=O)Nc1cc(-c2ccc3ncnc(Nc4ccc5c(cnn5Cc5ccccn5)c4)c3c2)cnc1Cl | 99.2% | 80.7% | 16.2 | 80.6 | 81.5% | 72.8% | 77.7 | 61.8 | 71% | 56.1%
6 | Cc1ccc(-c2nn(-c3ccccc3)cc2C=C2C(=O)ON=C2C(C)C)cc1 | 63% | 44.5% | 70.3 | 78.4 | 52.4% | 63.5% | 87.1 | 75.8 | 2% (active) | 88.7%
7 | O=C(Nc1ccc(NC(=O)c2cc(=O)[nH]c3ccccc23)cc1)Nc1cccc(C(F)(F)F)c1 | 95.3% | 67.8% | 58.5 | 23.8 | 19.5% | 69.8% | 69.9 | 68 | 21% | 63.6%
8 | CCOC(=O)c1cc2c(=O)oc3ccccc3c2oc1=O | 96% | 96% | 82.1 | 105 | 91.6% | 69.3% | 106 | 95.8 | 91.5% | 116%
9 | O=C(COc1ccc(-c2nc3ccccc3[nH]2)cc1)N=Nc1c(O)[nH]c2ccc(Cl)cc12 | 93% | 41.2% | 103 | 56.5 | -45.1% (active) | 25.9% | 94.9 | 100 | 60.7% | 108%
10 | O=C(Nn1c2c(sc1=NCc1ccccc1)C(=O)c1ccccc1C2=O)c1cc2ccc1CCc1ccc(cc1)CC2 | 55.3% | 99.6% | 33.9 | 74.1 | 70.7% | 57.8% | 51.3 | 66.4 | 35.7% | 91.4%
11 | Cc1ccc(-c2nc(N3CCNCC3)c3oc(-c4ccccc4)nc3n2)cc1 | -77.7% (active) | -93.8% (active) | 85.4 | 16.7 | -98.2% (active) | -81.5% (active) | 70.9 | 91.3 | -89.1% (active) | -81.3% (active)
12 | Fc1cccc(CNc2c3ccccc3nc3ccccc23)c1F | 39.5% | 29.1% | 78.8 | 58.5 | 65.6% | 57.1% | 83 | 75.7 | 39.2% | 96.9%
